Data as given in PubChem BioAssay AID1159580 (chemical genetic matrix, 2015).
Several values for one entry are separate records, joined by “and”; a condition that tells them apart may be missing. Equal entries are not always repeated. In all, about 5,500 compounds went through this assay and about 2,000 (36%) were called active. Roughly 18% stayed inconclusive and do not appear here. Rule as the data show it: active = normalized growth mostly below about 0.91 (no sharp cut-off); inconclusive = no clear call, values can overlap the other calls; inactive = mostly above about 0.92. This is one part of the list.

Assay: chemical genetic growth profiling, strain panel (AID 1159580);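 also: tested at 20 µM; growth read once vehicle control cultures reached saturation at 30 °C; 1 = growth at the plate median or of vehicle wells; lower values mean less growth of the strain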
Settings: S. cerevisiae deletion strains, growth OD
[1] = locus YAL040C, strain CLN3, hits give low values
[2] = locus YCL061C, strain MRC1 (second series), hits give low values
[3] = locus YDR363W, strain ESC2, hits give low values
[4] = locus YER002W, strain NOP16, hits give low values
[5] = locus YMR263W, strain SAP30, hits give low values
[6] = locus YNL175C, strain NOP13, hits give low values
[7] = locus YNL197C, strain WHI3, hits give low values
[8] = locus YNL224C, strain SQS1, hits give low values
[9] = locus YOR083W, strain WHI5 (second series), hits give low values
[10] = locus YPL241C, strain CIN2, hits give low values

Measured: normalized growth

NCC(O)c1ccc(O)c(O)c1 (configuration not stated)
inactive: [1] 1.01 and 1.02 | [2] 0.998 | [3] 0.991 | [4] 1.02 and 0.999 | locus YGR078C, strain PAC10, hits give low values 1 | locus YJR075W, strain HOC1, hits give low values 1.02 | [5] 1.01 | locus YMR307W, strain GAS1, hits give low values 1.02 | locus YNL153C, strain GIM3, hits give low values 1.01 | [6] 0.999 and 1.01 | [7] 0.995 and 1.01 | [8] 0.987 and 0.982 | locus YNL322C, strain KRE1, hits give low values 0.997 and 1.02 | [9] 0.98 and 0.991 | locus YPL055C, strain LGE1, hits give low values 1 | [10] 1.01

COc1cc(C(O)CN)ccc1O (configuration not stated)
inactive: [1] 1.01 | [2] 1.01 | [3] 1.02 | [4] 1.04 | locus YGR229C, strain SMI1, hits give low values 1.01 | [5] 1.01 | [6] 1.02 | [7] 1.01 | [8] 1 | [9] 1.01 | [10] 1
